{
  "source": "PubChem BioAssay (NCATS)",
  "note": "Values without a mark were called inactive. A call without a number means that no potency is given here. The source made the active and inactive calls. Calls follow the shape of the dose curve; as a rule, active = well fitted inhibition curve with a large enough effect; inconclusive = small, poorly fitted or top-dose-only effect; inactive = flat fitted curve, though single readings scatter.",
  "data": [
    {"target": "Luciferin 4-monooxygenase (Photinus pyralis) (UniProt P08659)", "test": "Primary firefly luciferase (FLuc) qHTS assay for identification of artifact compounds. (AID 1845220); also: nearly all actives have a fitted effect of over 60% in size", "settings": "purified firefly luciferase, luminescence, 5 min; series mostly up to 54.1 µM", "text": "PI: Alexander Tropsha Ph.D.\nUNC Eshelman School of Pharmacy\nUniversity of North Carolina, Chapel Hill, North Carolina\nHits from high-throughput screening (HTS) of chemical libraries are often false positives due to their interference with the assay detection technology. In response to this problem, we generated the largest publicly available library of chemical liabilities and developed a free webtool to predict HTS artifacts, both of which are described herein. More specifically, we generated, curated, and integrated HTS datasets for thiol reactivity, redox activity, and luciferase (firefly and nano) activity. Using these curated datasets, we developed and validated several Quantitative Structure-Interference Relationship (QSIR) models to predict nuisance behavior. […] These models were employed for virtual profiling of the National Center for Advancing Translational Science's (NCATS) in-house library, and 256 compounds for each assay were selected for the experimental validation of nuisance behavior. The BA for these external predictions ranged from 58 to 78% for compounds within the applicability domains of the models. […] The models developed in this study, along with aggregation models previously developed by our group (SCAM Detective) were implemented in \"Liability Predictor,\" an online tool which may be used as part of chemical library design or for triaging HTS hits. Both the models and the curated datasets are publicly available at https://liability.mml.unc.edu/.\nSEQUENCE No. (e.g., 1, 2, 3, etc.); […] (e.g., Cells, Incubation, Reagent, etc.); VALUE; DESCRIPTION.\n1; Reagent; 3 uL; Luciferase substrate mixture.\n2; Compounds and control; 16 nL; Kalypsis pin tool (Wako USA) equipped with a 1536-well pin head.\n4; Reagent; 1 uL; Luciferase enzyme.\n6; Detection; Luminescence, ViewLux microplate reader.\nNOTES (numbers refer to Sequence numbers above)\n1. 3 uL of luciferase substrate mixture containing D-luciferin and ATP (final concentrations of 10 uM and 10 uM, respectively) in assay buffer (10 mM Mg-acetate, 0.01% Tween-20, 0.05% bovine serum albumin, 50 mM Tris acetate, pH 7.6) was dispensed into all wells of a 1536-well assay plate (solid-bottom white plate; Greiner Bio One, Monroe, NC).\n2. A Wako Pin-tool (Wako Automation, Richmond, VA) was used to transfer 16 nL of compounds (consisting of 7-plates in qHTS format, final concentration range 18.3 nM to 114 uM) or control PTC124 (final concentration range 1.22 nM to 40 uM).\n3. 15 min. incubation at room temperature protected from light.\n4. 1 uL of luciferase enzyme (final concentration 10 nM, Photinus pyralis luciferase) or buffer was dispensed for a final assay volume of 4 uL.\n5. Plates were centrifuged (121xg, 15 seconds) and incubated for 5 minutes.\n6. Samples were read for luminescence on a ViewLux CCD imager (PerkinElmer). Data were normalized to no-enzyme (0% activity) and no-inhibitor (DMSO; 100%) controls and the resulting percent inhibition data were fitted to a 4-parameter Hill equation using NCATS in-house software.", "values": [
      {"compound": "C=C[C@@]1(C)CCC2=C([C@H]1OC(C)=O)[C@H](OC(C)=O)CC1[C@](C)(C(=O)OC)CC[C@H](OC(C)=O)[C@]21C", "note": "(stereo not given in full)", "Potency": "inactive"},
      {"compound": "C[C@@H]1[C@H](O)[C@@H]2OC(=O)C3=C2[C@H](CCC3)[C@@]12C[C@@H](c1ccoc1)OC2=O", "Potency": "inactive"},
      {"compound": "C/C=C/C=C/[C@@H]1O[C@](O)([C@H](CC)C(=O)NC/C=C/C=C(\\C)[C@@H](OC)[C@@H](C)[C@@H]2O[C@H](/C=C/C=C/C=C(\\C)C(=O)c3c(O)ccn(C)c3=O)[C@H](O)[C@@H]2O)[C@H](O)[C@H](O)C1(C)C", "outcome": "inactive [at 11.6 µM]"},
      {"compound": "COc1ccc(-n2c(SCC#N)nc3sc4c(c3c2=O)CCCC4)cc1", "Potency": "inactive"},
      {"compound": "C/C(=C\\CCC1(C)C2CC3C(C2)C31C)C(=O)O", "note": "(stereo not given)", "Potency": "inactive"},
      {"compound": "Cn1nccc1-c1ccccc1Oc1ccc(S(=O)(=O)Nc2nccs2)cc1C#N", "Potency": "inactive"},
      {"compound": "C=C[C@H]1[C@H](O[C@@H]2O[C@H](CO)[C@@H](O)[C@H](OC(=O)/C=C/c3ccc(O)c(OC)c3)[C@H]2O)OC=C2C(=O)OCC[C@]21O", "Potency": "inactive"},
      {"compound": "CCCCS(=O)(=O)NC(Cc1ccc(OCCCCC2CCNCC2)cc1)C(=O)O", "note": "(stereo not given)", "Potency": "inactive"},
      {"compound": "C/C(=C\\CC/C(C)=C/CC[C@]1(C)CCc2cc(O)cc(C)c2O1)CC/C=C(\\C)C(=O)O", "Potency": "inactive"},
      {"compound": "CC(=O)/C=C/C1(O)C(C)=CC(=O)CC1(C)C", "note": "(stereo not given)", "Potency": "inactive"},
      {"compound": "CSC(=O)OCC1=C[C@@H]2OC(=O)C3=CO[C@@H](O[C@@H]4O[C@H](CO)[C@@H](O)[C@H](O)[C@H]4O)[C@H]1[C@@H]32", "Potency": "inactive"},
      {"compound": "CC1(C)CC[C@]2(C(=O)O)CC[C@]3(C)C(=CCC4[C@@]5(C)CC[C@H](O)C(C)(C)C5CC[C@]43C)C2C1", "note": "(stereo not given in full)", "Potency": "inactive"},
      {"compound": "COc1cc(O)cc(C)c1C(=O)OC1C(CO)OC(n2ccc(=O)[nH]c2=O)C1OC(C)=O", "note": "(stereo not given)", "Potency": "inactive"},
      {"compound": "C=C1Cc2c(Cl)cc3[nH]c4c5c3c2[C@@]2(O)[C@@H]1C[C@@H]2C(C)(C)O[C@H]5C1CC[C@@]2(O)[C@@]35O[C@@H]3[C@H]3OC(C)(C)[C@H]3O[C@H]5CC[C@]2(C)[C@@]41C", "note": "(stereo not given in full)", "Potency": "inactive"},
      {"compound": "C[C@@]1(O)[C@H](O)[C@@H](CO)O[C@H]1n1cnc2c(=O)[nH]c(N)nc21", "Potency": "inactive"},
      {"compound": "CC(C(=O)Nc1cc(C#N)ccc1CCCC(=O)O)c1ccc(F)c2ccccc12", "note": "(stereo not given)", "Potency": "inactive"},
      {"compound": "CC(C)C1NC(=O)C(CC2(O)c3ccccc3N3C(=O)C(Cc4ccccc4)NC32)NC1=O", "note": "(stereo not given)", "Potency": "inactive"},
      {"compound": "OC[C@H]1O[C@@H](OCc2ccccc2)[C@H](O[C@@H]2OC[C@@H](O)[C@H](O)[C@H]2O)[C@@H](O)[C@@H]1O", "Potency": "inactive"},
      {"compound": "CCc1nnc(NS(=O)(=O)c2ccc(NC(=S)NC(=O)/C=C/c3ccc(F)cc3)cc2)s1", "Potency": "inactive"},
      {"compound": "COc1cc(/C=C/C(=O)OC[C@H]2O[C@@H](OC3CC(C)=C(C(=O)O)C(C)(C)C3)[C@H](O)[C@@H](O)[C@@H]2O)cc(OC)c1O", "note": "(stereo not given in full)", "Potency": "inactive"},
      {"compound": "Cc1cccc(-c2nn3c(c2-c2ccnc4ccc(C(N)=O)cc24)CCC3)n1", "Potency": "inactive"},
      {"compound": "CC(C)(O)C1OC1C1=CC(=O)C2(C)OC2C1O", "note": "(stereo not given)", "Potency": "inactive"},
      {"compound": "CC1=CC(=O)[C@]2(O[C@@H]3O[C@@H](C)[C@H](O)[C@@H](O)[C@H]3O)C=CO[C@@H](O[C@@H]3O[C@H](CO)[C@@H](O)[C@H](O)[C@H]3O)[C@H]12", "Potency": "inactive"},
      {"compound": "CC1=CC(=O)CC(C)(C)C1CO[C@@H]1O[C@H](CO)[C@@H](O)[C@H](O)[C@H]1O", "note": "(stereo not given in full)", "Potency": "inactive"},
      {"compound": "COc1ccccc1Oc1c(NS(=O)(=O)c2ccc(C)cn2)nc(-c2ccncc2)nc1OC", "Potency": "inactive"},
      {"compound": "CC(C)CC(=O)OC[C@@]1(O)C[C@@]23CC[C@H]4[C@@](C)(CCC[C@@]4(C)C(=O)O)[C@@H]2CC[C@@H]1C3", "Potency": "inactive"},
      {"compound": "COc1cc(O)cc(C)c1C(=O)O[C@H]1[C@@H](O)[C@@H](n2ccc(=O)[nH]c2=O)O[C@@H]1CO", "Potency": "inactive"},
      {"compound": "Cc1ccc(-c2c(-c3nn(C)c4ncnc(N5CCC(N6CCCCC6)C5)c34)cnn2C)cc1", "note": "(stereo not given)", "Potency": "inactive"},
      {"compound": "CC(=O)Nc1cccc2c1c(Sc1ccc(Cl)cc1)c(C)n2CC(=O)O", "Potency": "inactive"},
      {"compound": "COc1cc(CC2COC(c3ccc(OC4OC(CO)C(O)C(O)C4O)c(OC)c3)C2CO)ccc1O", "note": "(stereo not given)", "Potency": "inactive"},
      {"compound": "CN1CCc2cc(Cl)c(O)cc2[C@@H](c2cccc3c2OCC3)C1", "Potency": "inactive"},
      {"compound": "C[C@@H]1O[C@@H](OC2C(CO)OC(OCC3OC(OC(=O)[C@]45CCC(C)(C)CC4C4=CCC6[C@@]7(C)CC[C@@H](O)[C@](C)(C(=O)O)C7CC[C@@]6(C)[C@]4(C)CC5)C(O)C(O)C3O)C(O)C2O)[C@H](O)[C@H](O)[C@H]1O", "note": "(stereo not given in full)", "activity change, negative = inhibition": "-1.59% [at 11.6 µM]"},
      {"compound": "Cc1cn(C[C@H](N)C(=O)O)c(=O)n(Cc2ccsc2C(=O)O)c1=O", "Potency": "inactive"},
      {"compound": "CC(C)c1ccc2c(c1)C(=O)CC1C(C)(C(=O)O)CCCC21C", "note": "(stereo not given)", "Potency": "inactive"},
      {"compound": "CC(=O)OC12CC(C)C(OC(=O)c3ccccc3)C1/C=C(/C)C(OC(=O)c1ccccc1)CC(=O)C(C)(C)/C=C/C(C)C2=O", "note": "(stereo not given)", "Potency": "inactive"},
      {"compound": "C=C1C[C@]23C[C@@]1(O)CC[C@H]2[C@@]12C=C[C@H](O)[C@@](C)(C(=O)O1)[C@H]2[C@@H]3C(=O)O", "Potency": "inactive"},
      {"compound": "CN1CCCC1Cc1c[nH]c2ccc(CCS(=O)(=O)c3ccccc3)cc12", "note": "(stereo not given)", "Potency": "inactive"},
      {"compound": "CC(C)C1C(OC(=O)/C=C/c2ccccc2)CC2(C)OC2CCC2(C)OC2C1O", "note": "(stereo not given)", "Potency": "inactive"},
      {"compound": "O=C(O)c1cc(C(F)(F)F)ccc1N1CC[C@H](OCc2ccccn2)C1", "Potency": "inactive"},
      {"compound": "CC(NC(=O)[C@H](Cc1ccccc1)NC(=O)OCc1ccccc1)C(=O)CF", "note": "(stereo not given in full)", "Potency": "inactive"}
    ]}
  ]
}
